In PubChem BioAssay (Tox21) one finds Potency data, which are given here for 26 compounds.

Molecules are shown by their SMILES. Results filed as inconclusive are left out. Activity calls are given as the source filed them. Unless noted, calls come from the whole dose curve; as a rule, active = well fitted curve in the direction sought with a large enough effect in the repeat runs; inconclusive = weak or mixed curves; inactive = no such curve, though single readings can be large; an effect the other way counts as inactive or inconclusive.

The nature of experiment [1]: qHTS assay to identify small molecule antagonists of the estrogen related receptor (ERR) signaling pathway from Tox21 library - cell viability counter screen (AID 1224834). Note: nearly all actives have a fitted effect of over 30% in size. Note: potency is the fitted concentration of half-maximal effect. Put shortly:
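Fluorescence from CellTiter-Fluor gives the viability read-out, taken 30 min after reagent addition. Before that, ERR cells seeded 6 h earlier were incubated with compounds for 17.5 h at 37 C.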
A general note: Quantitative high-throughput screening tests each substance at several concentrations.

The target in experiment [2] is Luciferin 4-monooxygenase (Photinus pyralis) (UniProt P08659). Put plainly: qHTS assay to identify small molecule inhibitors of firefly luciferase (AID 1224835). Note: nearly all actives have a fitted effect of over 25% in size. Note: potency is the fitted concentration of half-maximal effect. Put shortly:
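Quantitative HTS format; KM concentrations of both substrates. Purified P. pyralis FLuc activity quantified from luminescence images.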

Experiment [3] is described as follows: qHTS assay to identify small molecule agonists of the constitutive androstane receptor (CAR) signaling pathway - cell viability counter screen (AID 1224836). Note: nearly all actives have a fitted effect of over 45% in size. Note: potency is the fitted concentration of half-maximal effect. Put shortly: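 Fluorescence from CellTiter-Fluor indicates live cells after 23 h exposure. The human hepatoma line expresses hCAR and a CYP2B6-2.2kb reporter. Incubation medium contains 0.75 uM PK11195 (final).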

A short description of experiment [4]: qHTS assay to identify small molecule antagonists of the constitutive androstane receptor (CAR) signaling pathway - cell viability counter screen (AID 1224837). Note: nearly all actives have a fitted effect of over 45% in size. Note: potency is the fitted concentration of half-maximal effect. An outline of the steps: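 HepG2-CYP2B6-hCAR cells, 2500/well, 4 hr pre-incubation; compound titration, 15 conc.; CITCO 50 nM final; 23 hr, 37 C/5% CO2; CellTiter-Fluor, fluorescence intensity.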
The target of experiment [5] is Nuclear receptor subfamily 1 group I member 3 (Homo sapiens) (UniProt Q14994). Put plainly: qHTS assay to identify small molecule antagonists of the constitutive androstane receptor (CAR) signaling pathway (AID 1224838).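 Note: HepG2 cells stably expressing hCAR with CYP2B6 luciferase reporter stimulated by CITCO; nearly all actives have a fitted effect of over 40% in size.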 Note: potency is the fitted concentration of half-maximal effect. Put shortly: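 HepG2-CYP2B6-hCAR cells; 4 h pre-incubation; cpd (15 conc) + CITCO 50 nM final; 24 h, 37 C/5% CO2; ONE-Glo, luminescence.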
Experiment [6] has the same target. Put plainly: qHTS assay to identify small molecule agonists of the constitutive androstane receptor (CAR) signaling pathway (AID 1224839). Note: nearly all actives have a fitted effect of over 15% in size. Note: potency is the fitted concentration of half-maximal effect. An outline of the steps:
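Stable hCAR/CYP2B6-2.2kb HepG2 line in DMEM with 10% FBS; compounds (15 concentrations) and 0.75 uM PK11195 final, 24 h at 37 C/5% CO2, then ONE-Glo luminescence after 30 min.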

A short description of experiment [7]: qHTS assay to identify small molecule antagonists of the estrogen related receptor signaling pathway with the pleiotropic PPARgamma coactivator (PGC) from Tox21 10K library - cell viability counter screen (AID 1224840; active = well fitted cell-killing curve with a large enough effect in the repeat runs, not every such curve was filed as active; note: nearly all actives have a fitted effect of over 40% in size; note: potency is the fitted concentration of half-maximal effect). An outline of the steps: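 PGC/ERR cells, 2,000/well; 6 h pre-incubation 37 C/5% CO2; cpd in DMSO via pin tool; 17.5 h 37 C; CellTiter-Fluor, 30 min; fluorescence.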

Experiment [8] in a line: qHTS assay to identify small molecule antagonists of the estrogen related receptor signaling pathway with the pleiotropic PPARgamma coactivator (PGC) from Tox21 10K library (AID 1224841; call rule not given here; note: series mostly up to about 92 µM; actives are mostly falling curves and most rising ones were filed inactive; nearly all actives have a fitted effect of over 50% in size). Put shortly: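 PGC/ERR cell line, 2,000 cells/well; 6 h pre-incubation 37 C/5% CO2; compounds (DMSO) pinned in; 18 h, 37 C; One-Glo, 30 min RT; luminescence.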
Experiment [9] in a line: qHTS assay to identify small molecule agonists of the estrogen related receptor signaling pathway with the pleiotropic PPARgamma coactivator (PGC) from Tox21 10K library (AID 1224842). Note: nearly all actives have a fitted effect of over 15% in size. Put shortly: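 PGC/ERR reporter cells (NTP line) were seeded 2,000 per well, rested 6 h at 37 C/5% CO2, then pin-dosed with compounds in DMSO for 18 h at 37 C; luciferase read by One-Glo luminescence after 30 min at room temperature.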

For experiment [10], the target named is Thyrotropin receptor (Homo sapiens) (UniProt P16473). Description: qHTS assay to identify small molecule agonists of the thyroid stimulating hormone receptor (TSHR) signaling pathway (AID 1224843; calls by dose curve; note: nearly all actives have a fitted effect of over 45% in size; note: potency is the fitted concentration of half-maximal effect). Put shortly: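 Cell line HEK293 with TSHR; density 800/well. Exposure 30 min RT. Readout HTRF cAMP (cAMP-d2/anti-cAMP-cryptate), 1 h RT before reading.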
Thyrotropin receptor (Homo sapiens), sequence (P16473 whole entry, looked up): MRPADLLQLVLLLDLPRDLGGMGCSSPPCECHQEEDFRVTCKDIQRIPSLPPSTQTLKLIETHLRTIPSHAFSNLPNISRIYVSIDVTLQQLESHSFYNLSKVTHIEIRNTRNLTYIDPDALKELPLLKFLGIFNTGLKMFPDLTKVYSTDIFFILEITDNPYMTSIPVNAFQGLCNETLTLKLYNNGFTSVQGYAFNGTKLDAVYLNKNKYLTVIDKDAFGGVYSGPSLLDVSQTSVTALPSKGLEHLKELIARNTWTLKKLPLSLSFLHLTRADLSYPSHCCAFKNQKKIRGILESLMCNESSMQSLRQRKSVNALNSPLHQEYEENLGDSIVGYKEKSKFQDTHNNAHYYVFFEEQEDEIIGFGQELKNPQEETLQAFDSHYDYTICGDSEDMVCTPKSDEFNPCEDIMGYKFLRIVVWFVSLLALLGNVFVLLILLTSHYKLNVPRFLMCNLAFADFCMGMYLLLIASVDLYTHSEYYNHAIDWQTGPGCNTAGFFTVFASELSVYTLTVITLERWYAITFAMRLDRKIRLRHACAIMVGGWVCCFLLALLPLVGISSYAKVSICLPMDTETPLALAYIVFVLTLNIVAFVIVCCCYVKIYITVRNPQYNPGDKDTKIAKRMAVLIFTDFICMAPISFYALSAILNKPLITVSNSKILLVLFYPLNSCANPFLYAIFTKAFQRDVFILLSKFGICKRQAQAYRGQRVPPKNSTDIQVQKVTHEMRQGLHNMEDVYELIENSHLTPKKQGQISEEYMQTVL

Nuclear receptor subfamily 1 group I member 3 (Homo sapiens), sequence (Q14994 whole entry, looked up): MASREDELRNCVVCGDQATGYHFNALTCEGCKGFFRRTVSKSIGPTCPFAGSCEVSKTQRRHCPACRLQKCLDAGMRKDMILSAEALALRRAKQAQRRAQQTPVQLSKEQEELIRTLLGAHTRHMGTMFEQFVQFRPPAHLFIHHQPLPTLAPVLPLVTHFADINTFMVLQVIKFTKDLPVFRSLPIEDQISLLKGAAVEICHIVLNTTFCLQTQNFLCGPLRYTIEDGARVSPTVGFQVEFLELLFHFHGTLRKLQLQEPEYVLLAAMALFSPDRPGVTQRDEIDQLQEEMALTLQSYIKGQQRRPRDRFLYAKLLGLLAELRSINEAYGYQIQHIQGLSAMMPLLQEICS
Luciferin 4-monooxygenase (Photinus pyralis), sequence (P08659 whole entry, looked up): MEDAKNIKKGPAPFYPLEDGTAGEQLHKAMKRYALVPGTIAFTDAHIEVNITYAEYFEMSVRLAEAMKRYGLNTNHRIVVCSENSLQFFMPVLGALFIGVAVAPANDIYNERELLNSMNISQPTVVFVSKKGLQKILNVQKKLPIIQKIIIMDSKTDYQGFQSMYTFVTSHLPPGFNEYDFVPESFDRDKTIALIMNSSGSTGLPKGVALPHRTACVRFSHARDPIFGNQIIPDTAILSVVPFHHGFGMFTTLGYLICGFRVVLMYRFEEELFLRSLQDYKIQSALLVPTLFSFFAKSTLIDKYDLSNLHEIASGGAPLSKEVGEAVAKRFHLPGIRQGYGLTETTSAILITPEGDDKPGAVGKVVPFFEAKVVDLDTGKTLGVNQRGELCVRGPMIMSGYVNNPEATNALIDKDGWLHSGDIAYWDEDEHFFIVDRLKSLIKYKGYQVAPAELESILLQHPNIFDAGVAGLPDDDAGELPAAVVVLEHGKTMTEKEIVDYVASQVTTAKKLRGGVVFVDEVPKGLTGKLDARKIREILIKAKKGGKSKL

With `[O]=[Cr][O][Cr]=[O]`, the Potency result in experiment [1], in experiment [2], in [3], in experiment [4], in experiment [5] and in experiment [6] was “inactive” each time. Further, the Potency result in experiment [7] was “inactive”.
As to `ClCBr`, the Potency result in experiment [1], in experiment [2], in [3], in experiment [4], in experiment [5] and in experiment [6] was “inactive” in each case. Besides, the Potency entry in experiment [7], in [8], in experiment [9] and in [10] was “inactive” throughout.
Consider `Oc1cc(Cl)cc(Cl)c1`, for which the Potency result in experiment [1], in [2], in experiment [3], in experiment [4], in [5] and in experiment [7] was “inactive” each time. Moreover, the Potency result in experiment [9] is “inactive”.
Take `CC(C)[C@@H](Nc1ccc(C(F)(F)F)cc1Cl)C(=O)OC(C#N)c1cccc(Oc2ccccc2)c1` (stereo not given in full): the Potency entry in [1], in [2], in [3], in experiment [4], in [5] and in [6] was “inactive” each time. In addition, in experiment [7], the Potency entry was “inactive”.
Consider `CN(C)CCc1c[nH]c2ccccc12`, for which the Potency entry in experiment [1], in experiment [2], in [3], in experiment [4], in [5] and in experiment [6] was “inactive” each time. The Potency result in [7] and in experiment [10] was “inactive” throughout.
Take `c1ccc2nc(N3CCNCC3)ccc2c1`: the Potency entry in experiment [1], in experiment [2], in experiment [3], in experiment [4], in experiment [5] and in experiment [6] was “inactive” each time. For the same compound, the Potency entry in experiment [7] is “inactive”.
With `O=c1c2ccccc2c(=O)c2c1cc(Cl)c1[nH]c3c([nH]c12)c(Cl)cc1c(=O)c2ccccc2c(=O)c13`, the Potency result in experiment [1], in experiment [3], in [4], in experiment [5], in experiment [6] and in experiment [7] was “inactive” each time. The Potency result in experiment [9] and in [10] was “inactive” throughout. For the same compound, the Potency in experiment [2] is 56.4 µM (active).
Take `Cc1ccc(C)c2ccccc12`: the Potency result in experiment [1], in experiment [2], in [3], in experiment [4], in experiment [5] and in experiment [6] was “inactive” throughout. In experiment [7], the Potency result was “inactive”.
As to `CCC[CH2][Sn]([CH2]CCC)([CH2]CCC)[CH2]CCC`, the Potency in experiment [1] was 27.3 µM (active); in experiment [3] it was 15.4 µM (active); in [4] it was 24.3 µM (active); in experiment [5] it was 9.69 µM (active); in [7], 17.2 µM (active). The Potency result in experiment [2], in [6] and in experiment [8] was “inactive” in each case.
Consider `O=c1[nH]c(Cl)c(Cl)cc1Cl`, for which the Potency entry in experiment [1], in experiment [2], in experiment [3], in experiment [4], in experiment [5] and in [6] was “inactive” in each case. The Potency entry in experiment [7], in [9] and in experiment [10] was “inactive” throughout.
Consider `C[C@]12CC[C@H]3[C@@H](CCC4=CC(=O)CC[C@@H]43)[C@@H]1CC[C@@H]2OC(=O)CCc1ccco1`, for which the Potency entry in experiment [1], in experiment [2], in experiment [3], in experiment [4], in experiment [5] and in experiment [6] was “inactive” in each case. The Potency result in experiment [7] and in experiment [10] was “inactive” throughout.
For the compound `CSC(=O)c1c(C(F)F)nc(C(F)(F)F)c(C(=O)SC)c1CC(C)C`, the Potency result in experiment [1], in experiment [2], in experiment [3], in [4], in experiment [5] and in experiment [7] was “inactive” each time.
For the compound `CCNc1nc(NC(C)C(C)C)nc(SC)n1` (stereo not given), the Potency entry in [1], in [2], in experiment [3], in experiment [4], in [5] and in [7] was “inactive” throughout. In addition, the Potency in experiment [6] was 48.6 µM (active).
Consider `CC1CCCC1`, for which the Potency result in [1], in experiment [2], in [3], in experiment [4], in [5] and in experiment [6] was “inactive” each time. For the same compound, the Potency entry in [7] and in experiment [10] was “inactive” in each case.
Take `CNC(C)(C)Cc1ccccc1`: the Potency result in [1], in [2], in experiment [3], in experiment [4], in experiment [5] and in experiment [7] was “inactive” in each case. Besides, in experiment [10], the Potency entry is “inactive”.
Take `CCCCC(CC)COC(=O)c1ccccc1C(=O)OCC(CC)CCCC` (stereo not given): the Potency result in experiment [1], in experiment [2], in experiment [3], in [4], in experiment [5] and in experiment [7] was “inactive” throughout. Further, the results for the Potency in experiment [6] and in experiment [10] were 17.2 µM (active) and 3.86 µM (active), respectively.
Consider `COc1ccc2c(c1OC)C(=O)O[C@@H]2[C@H]1c2cc3c(cc2CCN1C)OCO3`, for which the Potency in experiment [1] is 9.59 µM (active); in experiment [3], 7.62 µM (active); in experiment [4], 7.62 µM (active). For the same compound, the Potency result in experiment [2], in experiment [5], in [6] and in experiment [10] was “inactive” in each case.
On to `COc1ccc2c3c1O[C@H]1[C@H](O)CC[C@H]4[C@@H](C2)N(C)CC[C@@]341`, for which the Potency result in [1], in experiment [2], in [3], in experiment [4], in experiment [6] and in experiment [7] was “inactive” each time.
`c1csc(-c2ccc(-c3cccs3)s2)c1`: the Potency result in [1], in [4], in experiment [5] and in [7] was “inactive” in each case. Moreover, the Potency was 2.52 µM (active) in experiment [2] and 13.7 µM (active) in experiment [6].
In the case of `CNC(=O)O/N=C(\C)C(C)S(C)(=O)=O` (stereo not given), the Potency result in experiment [1], in [2], in experiment [3], in [4], in experiment [7] and in [8] was “inactive” each time. In addition, the Potency entry in experiment [9] and in experiment [10] was “inactive” each time.
Regarding `CCC(C)Nc1c([N+](=O)[O-])cc(C(C)(C)C)cc1[N+](=O)[O-]` (stereo not given), the Potency result in experiment [1], in experiment [3], in experiment [4], in [7], in experiment [8] and in experiment [9] was “inactive” throughout. Besides, the Potency in [2] is 71 µM (active).
Consider `COc1cnc(OC)n2nc(NS(=O)(=O)c3c(OCC(F)F)cccc3C(F)(F)F)nc12`, for which the Potency entry in experiment [1], in experiment [2], in experiment [3], in experiment [4], in experiment [6] and in experiment [7] was “inactive” each time. Also, the Potency result in experiment [8] and in experiment [9] was “inactive” each time.
In the case of `CC(C)Br`, the Potency entry in experiment [1], in [2], in [3], in [4], in experiment [6] and in [7] was “inactive” in each case. In [10], the Potency entry is “inactive”.
As to `C=Cc1cccc(CCl)c1`, the Potency result in experiment [1], in [2], in experiment [3], in experiment [4], in [6] and in experiment [7] was “inactive” throughout. Also, the Potency entry in experiment [10] is “inactive”.
Take `O=Cc1ccccc1`: the Potency entry in experiment [1], in experiment [2], in experiment [3], in experiment [4], in experiment [6] and in [7] was “inactive” throughout. Besides, the Potency entry in experiment [8], in [9] and in [10] was “inactive” in each case.
Turning to `CCOP(=S)(OCC)Oc1cc(C)nc(N(CC)CC)n1`, the Potency entry in experiment [1], in experiment [2], in [3], in experiment [4], in experiment [7] and in [9] was “inactive” throughout. Also, the Potency in experiment [6] was 19.3 µM (active).
